{"source": "PubChem BioAssay (NCI)", "note": "Several values for one entry are separate records, joined by “and”; a condition that tells them apart may be missing. Equal entries are not always repeated. This is part of a sample that, as a whole, favours compounds with a hit. Of some 83,000 tested, about 20% had one in any assay.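 Single-concentration screen, 48 h exposure, 96-well plates. Endpoint: percent growth. Below 10 = active.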 A number with no mark means an inactive call. Activity calls are given as the source filed them."}
{"system": "DU-145 prostate", "assay": "NCI-60 one-dose screen, 48 h (100 = growth as untreated, 0 = no growth, -100 = all killed)", "details": "10 µM unless noted"}
{"smiles": "COc1ccc(C/C(C)=C(/c2ccc(OCCN3CCCC3)cc2)c2ccc(OC(=O)NCc3ccccc3)cc2)cc1", "growth": "95%"}
{"smiles": "CCN(CC)CCOc1ccc(/C(=C(\\Cl)c2ccccc2)c2ccccc2)cc1", "growth": "74.6% and 103%"}
{"smiles": "Cc1ccc(/C=C2\\COc3ccc(O)c(O)c3C2=O)cc1", "growth": "4.29% (active)"}
{"smiles": "COc1ccc2c(c1)oc1c(C)c3c(c(C)c12)C(=O)N(Nc1ccccc1)C3=O", "growth": "97.4%"}
{"smiles": "CCC(=C(c1ccc(OCCCN(C)C)cc1)c1ccc(OCCCN(C)C)cc1)c1ccc(Cl)cc1", "growth": "-90.8% (active)"}
{"smiles": "CCOC(=O)c1c(-c2ccc(C)cc2)c(C#N)c(=O)n(-c2cccc(C(F)(F)F)c2)c1N", "growth": "108%"}
{"smiles": "S=c1nc(CS)[nH]c2ccccc12", "growth": "108%"}
{"smiles": "O=C(N/N=C/c1ccc(O)cc1O)c1cccc(Nc2ccnc(C(F)(F)F)c2)c1", "growth": "17.7%"}
{"smiles": "CCN(CC)CCCN1C(=O)c2c(c(C)c3c(oc4cc(OC)ccc43)c2C)C1=O", "growth": "112%"}
{"smiles": "Cc1ccc(NC(=O)c2ccc(CN3CCN(C)CC3)cc2)cc1Nc1nccc(-c2cccnc2)n1", "growth": "85.6% and 88.2%"}
{"smiles": "COc1cc(/C=C2/C=C(c3ccc(C(C)(C)C)cc3)N(CCc3ccc(S(N)(=O)=O)cc3)C2=O)cc(OC)c1OC", "growth": "77.1%"}
{"smiles": "O=c1c(/C=C/c2ccco2)nnc2sc(Nc3ccc(Cl)cc3)nn12", "growth": "111%"}
{"smiles": "Nc1[nH]nc(Nc2ccccc2)c1-c1nc2ccccc2s1", "growth": "27.8%"}
{"smiles": "CCCCCCCCn1ccc2cc(NC(=O)CN3CCN(c4nc(C)cc(N5CCCCC5)n4)CC3)ccc21", "growth": "95.2%"}
{"smiles": "CC/C(=C(/c1ccc(O)cc1)c1ccc(OCCN2CCCCCC2)cc1)c1ccc(Cl)cc1", "growth": "82.9%"}
{"smiles": "C=C(C)[C@@H]1CC[C@]2(C(=O)N3CCN(C)CC3)CC[C@]3(C)[C@H](CC[C@@H]4[C@@]5(C)CC(CCCNC(C)=O)(CCCNC(C)=O)[C@H](OC(C)=O)C(C)(C)[C@@H]5CC[C@]43C)[C@@H]12", "growth": "108%"}
{"smiles": "CCN(c1cc(-c2ccc(CN3CCC(/C=C/S(=O)(=O)c4ccccc4)CC3)cc2)cc(C(=O)NCc2c(C)cc(C)[nH]c2=O)c1C)C1CCOCC1", "growth": "78.9%"}
{"smiles": "Nc1nc(N)c2c(n1)NC(c1ccc(Cl)cc1)CC(c1cccc(Nc3ccncc3)c1)=N2", "note": "(stereo not drawn)", "growth": "70%"}
{"smiles": "C=C(c1ccc(C(=O)O)cc1)c1cc2c(cc1C)C(C)(C)CCC2(C)C", "growth": "94.4% and 92.3%"}
{"smiles": "O=C1OCC2=C1C(c1cccc([N+](=O)[O-])c1)c1cc3c(cc1N2CCO)CCC3", "note": "(stereo not drawn)", "growth": "3.17% (active)"}
{"smiles": "CCN(CC)/C([O-])=c1\\cccc\\c1=C1\\N=C(c2ccccc2)N=C1[n+]1ccc(-c2ccccc2)cc1", "growth": "102%"}
{"smiles": "Cc1nc(-n2[nH]c(=O)ccc2=O)sc1N=Nc1ccccc1", "growth": "112%"}
{"smiles": "Cc1ccc(-c2nc3nc(-c4ccccc4)nc(N4CCCNCC4)c3o2)cc1", "growth": "-25.5% (active)"}
{"smiles": "O=C([C@H]1C[C@H]1c1ccc(S(F)(F)(F)(F)F)cc1)N1CCN(c2cc(Cl)ccc2C(F)(F)F)CC1", "growth": "104%"}
{"smiles": "OB(O)c1ccsc1-c1nc2ccc3[nH]ncc3c2c2c1CCCC2", "growth": "47.3%"}
{"smiles": "CC[C@]12CN3CCc4c([nH]c5ccccc45)[C@@](C(=O)OC)(c4cc5c(cc4OC)N(C)[C@H]4[C@@](O)(C(=O)OC)[C@H](OC(C)=O)[C@]6(CC)C=CCN7CC[C@]54[C@@H]76)CC(C3)[C@H]1O2", "note": "(stereo partly drawn)", "growth": "-21.8% (active)"}
{"smiles": "COC(=O)N/N=C/c1c[n+]([O-])c2ccccc2[n+]1[O-]", "growth": "114%"}
{"smiles": "Cn1ccnc1CN1CCSC(C(=O)Nc2ccccc2)C1", "note": "(stereo not drawn)", "growth": "100%"}
{"smiles": "CCNC(=O)Oc1ccc(/C(=C(/C)Cc2ccc(OC)cc2)c2ccc(OCCN(CC)CC)cc2)cc1", "growth": "77.3%"}
{"smiles": "Cc1ccc(-c2nc(C#N)c(S(=O)(=O)N(C)C)o2)cc1", "growth": "103%"}
{"smiles": "COCCn1cc(-c2nc(-c3cn(CCOC)c4ncccc34)cs2)c2ccccc21", "growth": "97.1%"}
{"smiles": "Nc1nc2ccccc2c2c(=O)c3ccc(Cl)cc3sc12", "growth": "97.5%"}
{"smiles": "CC[C@]1(O)CC2CN(CCc3c([nH]c4ccccc34)C(C(=O)OC)(c3cc4c(cc3OC)N(C=O)[C@H]3[C@@](O)(C(=O)OC)[C@H](OC(C)=O)[C@]5(CC)[C@@H]6C[C@@H]6CN6CC[C@]43[C@@H]65)C2)C1", "note": "(stereo partly drawn)", "growth": "-41.4% (active)"}
